“And” between values parts separate entries of the source, which are not always exact repeats. Equal values may be shown once. Inconclusive results are not listed. The source made the active and inactive calls. The call rests on the fitted dose curve; in most records, active means well fitted curve in either direction with a large enough effect (not every such curve was filed as active); inconclusive means small, poorly fitted or top-dose-only effect, or another doubt; inactive means flat fitted curve, though single readings scatter.
On the % scale 0 is the no-effect control and ±100 the full control effect.

The nature of one assay: AP1 Signaling Pathway (AID 357).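 Further: ME-180 reporter cells stimulated with EGF at its EC50 level.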 The following applies: ME-180 AP-1-bla reporter, EGF-induced, beta-lactamase ratio, 5 h; at 17.2 µM (top of the series). An excerpt:
NCGC Assay Overview: Activator protein-1 (AP-1), a transcription factor, plays an important role in tumor genesis by regulating genes involved in cell proliferation, differentiation, apoptosis, and angiogenesis. AP-1 activity is induced by a complex network of signaling pathways that involves extracellular signals, such as growth factors. The AP-1 protein complex formed from c-Fos and c-Jun binding to the AP-1 response element results in transcriptional activation of genes containing such elements within their promoter. Low molecular weight molecules have been discovered and developed to modulate various components of these signaling pathways, for example, MAP kinase inhibitors. However, many points of pathway modulation remain untested due to the lack of chemical probes making this signaling locus of general interest. Using a beta-lactamase reporter-gene under control of the AP-1 response element, a cell-based assay [CellSensor(TM) AP-1-bla ME-180 developed by Invitrogen Corp.] was used to measure EGF-induced signaling. Library compounds were measured for their ability to modulate positively or negatively the action of EC50 EGF on reporter gene activity. Compounds were screened in a titration series in 1536-well format. Positive and negative modulators were identified based on the AC50 values derived from the screening data.
NCGC Assay Protocol Summary: 2500 cells/5uL in Opti-MEM medium containing 0.5% dialyzed FBS, 0.1 mM NEAA, 1 mM sodium pyruvate and 10 mM HEPES was dispensed into 1536-well plates and cells were cultured at 37 degrees Celsius overnight. […] After centrifugation at 1000 rpm for 2 seconds the plates were incubated at 37 degrees Celsius for 5 hours. 1 uL of CCF4-dye mixture was added to each well. After incubated at room temperature for 2.5 hours the plates were measured on an EnVision plate reader at Excitation 405nm, Emission1=460nm and Emission 2=530nm. The %Activity was determined from the ratio of 460nm/530nm.
In the case of `CC[C@@H]1C(=O)OC[C@@H]1Cc1cncn1C`, the activity change, negative = inhibition is -3.08% (inactive) and 5.87% (inactive).
The same measure, in the same setting: as for `NCCc1c[nH]c2ccc(O)cc12`, the figure is 7.63% (inactive); as for `CC[C@@]1(O)C(=O)OCc2c1cc1n(c2=O)Cc2cc3ccccc3nc2-1`, -111% (active).
Same read-out and setting: next, `CCCCc1ccc(C(=O)O)nc1`: -4.11% (inactive); `Cc1nccc2c1[nH]c1ccccc12`: -6.36% (inactive).
Same read-out and setting: as for `CN(C)[C@@H]1C(=O)C(C(N)=O)=C(O)[C@@]2(O)C(=O)C3=C(O)c4c(O)cccc4[C@@](C)(O)[C@H]3[C@H](O)[C@@H]12`, the figure is 12.6% (inactive).
Turning to `CC(=O)OCC1=C(C(=O)O)N2C(=O)[C@@H](N)[C@@H]2SC1`, the activity change, negative = inhibition is 2.29% (inactive).
Still for that read-out and setting: next, `O=c1cccc2n1CC1CNC[C@H]2C1`: -4.28% (inactive).

Staying with this assay, now noted: ME-180 (cervical carcinoma) AP-1-bla reporter, EGF-induced, beta-lactamase ratio, 5 h; at 38 µM (top of the series).
For the molecule `CC(=O)NCCc1c[nH]c2ccccc12`, the activity change, negative = inhibition was 3.76% (inactive).
Still for that read-out and setting: next, `C[C@]12N[C@H](Cc3ccccc31)c1ccccc12`: -6.02% (inactive) and 8.41% (inactive).
Same read-out and setting: as for `c1ccc2sc(C3(N4CCCCC4)CCCCC3)cc2c1`, the figure is -1.54% (inactive); as for `NCCc1c[nH]c2ccc(O)cc12`, 7.62% (inactive); as for `CNCCc1c[nH]c2ccc(O)cc12`, 7.75% (inactive).
As for `c1ccc(CCCN2CCN(CCOC(c3ccccc3)c3ccccc3)CC2)cc1`, the activity change, negative = inhibition was -23% (inactive).
On the same count and under the same terms, next, `CCCN1CCC[C@H](c2cccc(O)c2)C1`: -0.74% (inactive) and -8.16% (inactive); `CC[C@@]1(O)C(=O)OCc2c1cc1n(c2=O)Cc2cc3ccccc3nc2-1`: -97.5% (active).
Same read-out and setting: as for `CNCCc1ccc(O)c(O)c1`, the figure is -12.9% (inactive); as for `CCCCc1ccc(C(=O)O)nc1`, -6.7% (inactive); as for `C#CCOC(=O)C1=CCCN(C)C1`, 16.6% (inactive).
On the same count and under the same terms, as for `Clc1cnc(Oc2ccc(Oc3ncc(Cl)cc3Cl)cc2)c(Cl)c1`, the figure is 8.39% (inactive); as for `O=C(O)Cc1cnc[nH]1`, 10.5% (inactive); as for `COc1ccc2c(c[n+](C)c3c4cc5c(cc4ccc23)OCO5)c1OC`, 1.37% (inactive).
On to `CC(C)Oc1cccnc1N(C)C1CCN(Cc2ccccc2)CC1`, for which the activity change, negative = inhibition is 2.27% (inactive).
As for `Cc1nccc2c1[nH]c1ccccc12`, the activity change, negative = inhibition is -14.9% (inactive).
Same read-out and setting: next, `NCCc1c[nH]c2ccccc12`: -5.53% (inactive); `CCCN1CCO[C@@H]2c3cc(O)ccc3OC[C@H]21`: -14.2% (inactive) and 2.45% (inactive).
The same measure, in the same setting: next, `O=C1CCCN1CC#CCN1CCCC1`: 8.1% (inactive).
Same read-out and setting: next, `CN[C@@H]1C[C@@H](c2ccc(Cl)c(Cl)c2)c2ccccc21`: 23.3% (inactive); `O=C(O)CC[N+](=O)[O-]`: -8.61% (inactive); `S=C(NC1CCCCC1)N1CCC(c2cnc[nH]2)CC1`: -10.5% (inactive).
For the molecule `C[C@@H]1O[C@H](C[N+](C)(C)C)C[C@H]1O`, the activity change, negative = inhibition was 15.5% (inactive).
Same read-out and setting: next, `CCCN(CCC)[C@@H]1CCc2ccc(O)cc2C1`: 4.4% (inactive) and -2.26% (inactive); `NCc1cc(=O)[nH]o1`: 1.2% (inactive); `Cn1cnc(CCN)c1`: 7.44% (inactive).
On the same count and under the same terms, as for `CC1=NN=C(c2ccc(N)cc2)c2cc3c(cc2C1)OCO3`, the figure is -19.4% (inactive).

(Values after PubChem BioAssay (NCATS).)
